How the values were obtained:
Conditions in all cases: concentration: 1 μM, replicates: in singlicate; n = 1
INSR = system: INSR
IRAK1 = system: IRAK1
IRAK3 = system: IRAK3
IRAK4 = system: IRAK4
ITK = system: ITK
[1] = system: JAK1(JH1domain-catalytic)
[2] = system: JAK1(JH2domain-pseudokinase)
[3] = system: JAK2(JH1domain-catalytic)
[4] = system: JAK3(JH1domain-catalytic)
JNK1 = system: T1, JNK1
T1 construct: gene MAPK8

JNK2 = system: T2, JNK2
T2 construct: gene MAPK9

JNK3 = system: T3, JNK3
T3 construct: gene MAPK10

KIT-autoinhibited = system: KIT-autoinhibited
KIT = system: KIT
LATS1 = system: LATS1
LATS2 = system: LATS2
LCK = system: LCK
LIMK1 = system: LIMK1
LIMK2 = system: LIMK2
LKB1 = system: T4, LKB1
T4 construct: gene STK11
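Also: KINOMEscan kinase panel screen.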

SMILES	%Inh (INSR) [%]	%Inh (IRAK1) [%]	%Inh (IRAK3) [%]	%Inh (IRAK4) [%]	%Inh (ITK) [%]	%Inh [1] [%]	%Inh [2] [%]	%Inh [3] [%]	%Inh [4] [%]	%Inh (JNK1) [%]	%Inh (JNK2) [%]	%Inh (JNK3) [%]	%Inh (KIT-autoinhibited) [%]	%Inh (KIT) [%]	%Inh (LATS1) [%]	%Inh (LATS2) [%]	%Inh (LCK) [%]	%Inh (LIMK1) [%]	%Inh (LIMK2) [%]	%Inh (LKB1) [%]
Cc1nc(N(C)[C@H]2CN(C(=O)CC#N)CC[C@H]2C)c2cc[nH]c2n1	0	0	0	0	5	11	0	69	97.6	1	0	0	0	0	7	13	0	0	16	0
CCc1ccc(-c2ccc3c(c2)-c2nn(C)cc2S(=O)(=O)N3C)cc1	0	0	0	10	0	0	10	0	0	0	0	0	53	0	0	0	17	0	0	21
COc1cc(Nc2nccc(N3CCC(NC(=O)C4COc5ccccc5O4)C3)n2)cc(OC)c1OC (stereo not drawn) [GSK1379761]	0	61	76	0	4	7	21	98.5	55	20	22	7	0	22	3	0	31	0	4	27
CCC(=O)c1c(-c2ccccc2)c2cc(Cl)ccc2c(=O)n1Cc1cc(C(=O)NC2CC2)n(C)n1	0	21	0	20	0	10	3	0	6	99.7	100	99.8	0	58	19	1	0	0	0	9
O=C(Nc1n[nH]c2nc(-c3ccccc3)c(Cl)cc12)C1CC1 [SB-734909]	31	26	23	24	0	14	22	13	0	56	32	29	0	51	0	24	3	9	12	37
C[C@@H]1CC[C@H](C(=O)NC2CCCCC2)CN1c1cc(-c2ccc3c(N)n[nH]c3c2)nc(N)n1 [GSK2291363]	10	34	0	28	22	7	11	9	0	34	30	10	10	27	0	72	24	0	11	23
CCC(=O)c1c(-c2ccccc2)c2cc(Cl)ccc2c(=O)n1Cc1cc(S(C)(=O)=O)n(CC(N)=O)n1	0	0	0	0	0	0	51	0	0	99	99	99.2	4	6	0	0	3	0	0	37
Cn1c(=O)c(F)c(Nc2ccc(I)cc2F)c2c(=O)n(OC[C@H](O)CO)cnc21	5	0	0	0	3	2	14	9	1	18	0	0	0	7	18	0	1	14	26	0
Cc1cc(Nc2nc(-c3cccc(C)n3)nc3ccccc23)ccn1 [GW872411]	0	0	0	0	0	4	81	0	0	0	14	0	2	0	0	0	0	0	0	0
CN1C(=O)C(Nc2cc(Cl)c(O)c(Cl)c2)=C(c2ccc(Cl)cc2)C1=O [SB-404321]	0	0	0	0	0	13	0	0	0	24	19	15	26	0	0	0	0	0	0	32
COc1cc(OC)cc(-c2cc3cnc(N)nc3nc2NC(=O)NC(C)(C)C)c1	0	0	0	0	0	0	0	0	0	0	0	0	0	0	0	34	0	0	0	0
COc1ccc(Nc2nccc(N3CCC(NS(=O)(=O)c4ccc(NC(C)=O)cc4)C3)n2)cc1 (stereo not drawn) [GSK1379729]	4	0	17	57	19	66	0	95.6	5	20	0	0	0	9	0	0	23	14	10	0
COc1cc(Nc2ccnc3ccc(C(F)(F)F)cc23)cc(OC)c1OC [GW577382]	10	22	6	2	9	8	0	9	100	39	48	29	0	19	0	0	68	18	0	0
CCS(=O)(=O)c1ccc(OC)c(Nc2ncc(-c3ccc(F)cc3)o2)c1.Cl [GW591947]	0	0	0	3	0	11	0	8	0	2	21	0	0	17	0	0	13	0	0	0
Cc1nnc(-c2ccc(C)c(-c3ccc(C(=O)O)cc3)c2)o1 [GW608005]	0	0	0	13	4	3	0	24	0	1	0	0	0	0	0	0	0	4	0	5
Cc1ccccc1COc1cc(-n2cnc3cc(Cl)ccc32)sc1C(N)=O [GW813349]	3	22	3	17	13	0	20	17	0	24	0	0	0	0	0	61	0	0	13	0
COc1cc2nccc(Nc3ccc(OCc4ccc(NC(C)=O)cc4)cc3)c2cc1OC.Cl [GW440135]	0	28	1	0	5	20	0	0	0	15	0	0	12	100	0	0	22	0	0	0
CN1C(=O)C(Nc2ccccc2)=C(c2ccccc2)C1=O [SB-300079]	22	16	0	0	0	0	33	42	2	14	0	0	17	0	0	0	0	0	0	13
Cc1ccc(Oc2ccc(Nc3ncnc4cc[nH]c34)cc2C)cn1	11	6	16	0	0	0	24	18	0	43	44	57	12	16	26	44	3	4	0	11
COc1cc(Nc2nccc(N3CCC(NC(=O)C(C)c4ccc(Cl)cc4)C3)n2)cc(OC)c1OC (stereo not drawn) [GSK1379757]	0	41	68	10	11	20	0	86	0	3	6	0	0	2	0	1	8	1	22	7
CCn1c(-c2nonc2N)nc2ccccc21 [SB-693162/GW549034]	17	0	0	48	0	8	0	0	0	78	57	62	26	0	0	82	12	0	0	0

SMILES	%Inh (INSR) [%]	%Inh (IRAK1) [%]	%Inh (IRAK3) [%]	%Inh (IRAK4) [%]	%Inh (ITK) [%]	%Inh [1] [%]	%Inh [2] [%]	%Inh [3] [%]	%Inh [4] [%]	%Inh (JNK1) [%]	%Inh (JNK2) [%]	%Inh (JNK3) [%]	%Inh (KIT-autoinhibited) [%]	%Inh (KIT) [%]	%Inh (LATS1) [%]	%Inh (LATS2) [%]	%Inh (LCK) [%]	%Inh (LIMK1) [%]	%Inh (LIMK2) [%]	%Inh (LKB1) [%]
CCCC(=O)Nc1n[nH]c2ncc(-c3cccc4ccccc34)cc12 [SB-642057]	18	77	0	41	15	9	0	0	0	20	21	0	0	12	0	25	20	9	0	0
Nc1nc(-c2ccccc2F)c(-c2ccnc3ccccc23)s1 [GW560459]	94.4	30	17	15	3	18	0	9	0	56	87	87	0	9	0	0	11	1	0	0
CN(C)c1cc(-c2ccc3c(N)n[nH]c3c2)nc(N)n1 [GSK2219329]	0	0	0	0	6	6	7	0	0	0	11	4	81	7	0	2	17	0	14	0
CCC(=O)c1c(-c2ccccc2)c2cc(Cl)ccc2c(=O)n1Cc1cc(S(C)(=O)=O)n(CCC(C)(C)O)n1	13	2	25	1	5	3	0	0	3	99.6	99.9	99.9	0	11	31	17	13	0	16	3
CCn1c(-c2ccoc2)nc2cnccc21 [SB-733887]	96.3	59	0	50	9	9	65	16	0	9	0	0	61	5	19	60	35	10	6	0
Nc1n[nH]c2ncc(-c3ccccc3)cc12 [SB-517081]	18	49	3	22	19	4	34	55	0	38	14	5	13	83	0	0	7	0	9	0
Cl.NS(=O)(=O)c1cccc(Nc2cc(-c3ccc(F)cc3)n[nH]2)c1 [GW824645]	5	0	0	0	0	0	23	48	0	8	1	0	35	90	0	0	0	0	0	25
Nc1n[nH]c2nnc(-c3ccccc3)c(-c3ccccc3)c12 [GW554060]	3	12	9	19	12	21	0	10	0	19	23	15	0	18	0	4	14	6	11	0
Nc1nccc2scc(-c3ccc4c(c3)CCN4C(=O)Cc3ccccc3)c12 [GSK2576924]	0	0	0	0	4	19	0	4	0	0	10	0	5	74	0	0	11	3	14	9
CCCNC(=O)Nc1ccc(Oc2ncnc3ccn(C)c23)cc1	31	16	0	15	5	17	0	1	0	0	3	0	3	89	44	11	0	0	0	9
COc1cc2ncn(-c3cc(OCc4ccc(S(C)(=O)=O)cc4)c(C(N)=O)s3)c2cc1OC [GW869979]	13	26	4	21	16	2	11	18	30	36	18	18	21	0	0	39	12	11	16	25
O=C(Nc1ccc2c(c1)OCO2)NC1CCN(c2ccnc(NCc3ccc(F)cc3)n2)CC1 [GSK1379859]	45	0	0	0	0	7	0	0	0	0	0	0	0	2	0	0	14	0	21	6
Cc1c(Cn2c(C)nn3c(=O)cc(N4CCO[C@H](C)C4)nc23)cccc1C(F)(F)F [GSK2373690]	0	23	14	24	26	21	0	14	0	18	27	17	0	13	0	0	15	5	0	0
COc1cccc(-n2cnc3c(N)ncnc32)c1 [SKF-97416]	0	38	42	0	0	0	58	44	19	0	27	8	23	12	8	1	10	0	7	60
CCC(=O)c1c(-c2ccccc2)c2cc(Cl)ccc2c(=O)n1Cc1ccc(C(=O)O)cc1	0	0	0	0	12	9	0	0	0	95.2	93.4	94.6	0	39	2	0	0	2	0	1
COC(=O)c1c(-c2ccccc2)c2cc(Br)ccc2c(=O)n1Cc1ccc(NC(=O)CCC(=O)O)cc1	8	8	25	16	12	5	0	0	0	99	99.1	99.3	1	38	27	17	0	0	0	6
Cc1nnc(-c2ccc3ncn(-c4ccc(S(C)=O)cc4)c3c2)o1 (stereo not drawn)	0	0	0	0	15	33	28	0	0	6	0	0	0	29	43	8	10	19	6	9
COc1ccc(-c2coc3ccc(-c4nnc(SCc5cccc(C#N)c5)o4)cc23)cc1	20	0	0	0	0	22	36	12	0	22	17	14	1	21	29	11	11	26	0	0
COc1ccc(-n2cnc3c(N)ncnc32)cc1 [SKF-97236]	52	0	12	7	7	5	68	31	27	12	0	0	2	94.2	25	34	31	2	0	0
COc1cc2nccc(Nc3cccc(Oc4ccccc4)c3)c2cc1OC.Cl [GW284543]	4	0	2	0	13	0	1	0	0	1	31	0	0	15	10	0	51	0	0	0
Nc1ncnc2c1ncn2-c1ccc(Cl)cc1 [AH2635]	0	17	0	0	0	2	0	4	0	0	0	0	0	65	0	24	24	0	6	10
